In the supplement of paper PMC7724964:

Biological target: T1, EEF1A2 240-332 GTP_EFTU_D2 (domain begin residue: 240, domain end residue: 332), Q05639
T1 chain: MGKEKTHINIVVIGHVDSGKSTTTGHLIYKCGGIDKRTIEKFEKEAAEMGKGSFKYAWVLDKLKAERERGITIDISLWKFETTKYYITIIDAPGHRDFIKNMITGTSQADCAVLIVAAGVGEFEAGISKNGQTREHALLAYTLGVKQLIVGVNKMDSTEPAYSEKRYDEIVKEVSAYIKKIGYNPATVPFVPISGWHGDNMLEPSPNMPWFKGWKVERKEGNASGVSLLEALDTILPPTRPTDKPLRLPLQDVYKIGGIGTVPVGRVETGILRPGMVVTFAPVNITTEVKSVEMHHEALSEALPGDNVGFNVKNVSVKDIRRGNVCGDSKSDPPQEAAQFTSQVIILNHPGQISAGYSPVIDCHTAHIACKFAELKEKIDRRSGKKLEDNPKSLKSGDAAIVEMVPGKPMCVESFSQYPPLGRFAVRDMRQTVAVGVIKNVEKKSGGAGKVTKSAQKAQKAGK
Assay: phage ELISA signal ratio (GST-PRM binding over GST background); higher = stronger binding of peptide-phage to the PRM
Method in brief: (§1)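 Human peptide recognition domains were expressed in 96-well plates as fusions to the C-terminus of glutathione S-transferase (GST) and selected against an M13 phage library displaying randomized hexadecapeptides, cysteine-free and glycine-flanked, on the gene-8 major coat protein. Five selection rounds were run, and approximately 48 individual clones from rounds 4 and 5 were tested by phage ELISA. Each value is the ELISA signal on the GST-domain fusion divided by the signal on GST alone. Positive clones were sequenced.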

Binder	phage ELISA signal ratio
SDHTHWQLIQWDGWML	11.6
PWGPYQSFSELDIKHE	17.3
HWWQDNQGYVWFQVEQ	5.34

Biological target: T2, DYNLL2 1-89 Dynein_light (domain begin residue: 1, domain end residue: 89), Q96FJ2
T2 chain: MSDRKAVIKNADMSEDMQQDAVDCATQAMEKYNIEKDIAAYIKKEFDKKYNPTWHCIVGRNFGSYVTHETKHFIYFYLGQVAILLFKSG
Assay: as above
Method in brief: as §1

Binder	phage ELISA signal ratio
TMTPWDWPIYQGESEH	25.7
TEMYEWMADATTNTMW	28
TMTDATLFEVPSYWIT	31.9
ETQTPEWMGWLMESAI	34.3
DIFPTYQHFMQQYSSE	30.3
GQTEFVYKQMPVSGAR	33
VQTIGTWEWDHVPVEV	41
TQTGFGQAHMETPHSL	35.8
TQTMSWTGEKPQQWEM	27
VQTEAWWPLQTPAWMV	19.7
TQFGETWVNWIPLTIT	25.9
SSTTGDDVLNSLTEMP	34.4
TQTDVISWQEFIFMRP	36.2
TQVWPDDWWALGNYYE	32
GTQTDEIFYLREYKSM	19.2
TQTLILDMDNMKFMTT	36.6
WTQTMNNITPWIEGIA	26.2
MEMGTQTYKWQEWAFV	31.3
VDQASQTWVWWAGQAY	35.9
AMVQTEDDWEMMWEQL	17.6
STQTDSNWKMMPDGTV	34.5
TQTEPYKHQDQAHTRG	26.1

Biological target: EIF4A1 29-237 DEAD (domain begin residue: 29, domain end residue: 237), P60842
Assay: as above
Method in brief: as §1

Chain of EIF4A1 29-237 DEAD (domain begin residue: 29, domain end residue: 237), P60842 (P60842 whole entry): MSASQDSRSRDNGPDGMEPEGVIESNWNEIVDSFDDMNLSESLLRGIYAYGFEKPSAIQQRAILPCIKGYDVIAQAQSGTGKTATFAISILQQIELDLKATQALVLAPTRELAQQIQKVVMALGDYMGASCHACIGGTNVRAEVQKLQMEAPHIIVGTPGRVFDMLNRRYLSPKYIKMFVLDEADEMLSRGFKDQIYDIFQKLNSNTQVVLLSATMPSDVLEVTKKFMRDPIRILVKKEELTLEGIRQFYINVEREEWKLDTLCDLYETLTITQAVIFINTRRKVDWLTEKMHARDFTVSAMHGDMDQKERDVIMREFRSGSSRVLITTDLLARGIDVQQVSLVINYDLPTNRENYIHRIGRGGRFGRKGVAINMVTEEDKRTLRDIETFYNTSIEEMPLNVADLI

Binder	phage ELISA signal ratio
EMPQYMMTWYYEPDST	5.95

Biological target: EIF4E 2-217 IF4E (domain begin residue: 2, domain end residue: 217), P06730
Assay: as above
Method in brief: as §1

Chain of EIF4E 2-217 IF4E (domain begin residue: 2, domain end residue: 217), P06730 (P06730 whole entry): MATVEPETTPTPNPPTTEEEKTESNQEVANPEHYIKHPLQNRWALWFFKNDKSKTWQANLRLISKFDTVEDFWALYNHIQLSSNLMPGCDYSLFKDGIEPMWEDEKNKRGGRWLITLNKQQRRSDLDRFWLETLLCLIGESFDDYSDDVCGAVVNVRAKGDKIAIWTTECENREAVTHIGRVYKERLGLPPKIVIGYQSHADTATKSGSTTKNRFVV

Binder	phage ELISA signal ratio
PWSWFTYREQLETENV	20.1
FLYYYGLSHNWFGDQT	7.6
SVWWFGQTPYVLWEAS	7.15

Biological target: T3, ESR2 263-500 Hormone_recep (domain begin residue: 263, domain end residue: 500), Q92731
T3 chain: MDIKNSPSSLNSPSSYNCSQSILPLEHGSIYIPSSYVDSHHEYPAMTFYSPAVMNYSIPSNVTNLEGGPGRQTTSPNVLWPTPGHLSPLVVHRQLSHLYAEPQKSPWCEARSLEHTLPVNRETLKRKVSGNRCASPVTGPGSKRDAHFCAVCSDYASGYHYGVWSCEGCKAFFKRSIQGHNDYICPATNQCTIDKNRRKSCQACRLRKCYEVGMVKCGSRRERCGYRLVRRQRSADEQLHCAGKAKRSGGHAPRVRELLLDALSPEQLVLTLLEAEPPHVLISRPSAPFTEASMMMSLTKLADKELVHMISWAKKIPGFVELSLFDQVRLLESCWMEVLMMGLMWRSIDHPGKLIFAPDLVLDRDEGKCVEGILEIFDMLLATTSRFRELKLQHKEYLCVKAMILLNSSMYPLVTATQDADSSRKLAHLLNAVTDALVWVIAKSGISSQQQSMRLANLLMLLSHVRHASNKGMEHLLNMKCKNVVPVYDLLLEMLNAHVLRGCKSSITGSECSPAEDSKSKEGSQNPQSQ
Assay: as above
Method in brief: as §1

Binder	phage ELISA signal ratio
EERTWSFEEWLWMPAM	26.6
GVDVWLWDKQWNMWMP	25.9

Biological target: T4, FKBP3 109-224 FKBP_C (domain begin residue: 109, domain end residue: 224), Q00688
T4 chain: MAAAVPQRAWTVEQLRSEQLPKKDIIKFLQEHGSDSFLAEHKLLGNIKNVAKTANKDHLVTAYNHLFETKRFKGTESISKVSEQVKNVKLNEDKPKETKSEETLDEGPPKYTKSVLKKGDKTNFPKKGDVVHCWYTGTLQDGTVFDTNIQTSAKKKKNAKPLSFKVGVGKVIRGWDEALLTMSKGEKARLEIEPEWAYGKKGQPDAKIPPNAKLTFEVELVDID
Assay: as above
Method in brief: as §1

Binder	phage ELISA signal ratio
HADLQGLGVFEWQEPV	12.6
VGVYSLQDEPQKRVVV	6.15
QQGIGVFQDWFNHGLI	9.64
WGAGVFLVADPQMEVV	5
EEWKPHPEEGMGVFLV	13
KGVFLPEIEWKQGYDQ	11.9

Biological target: EIF2S1 9-93 S1 (domain begin residue: 9, domain end residue: 93), P05198
Assay: as above
Method in brief: as §1

Chain of EIF2S1 9-93 S1 (domain begin residue: 9, domain end residue: 93), P05198 (P05198 whole entry): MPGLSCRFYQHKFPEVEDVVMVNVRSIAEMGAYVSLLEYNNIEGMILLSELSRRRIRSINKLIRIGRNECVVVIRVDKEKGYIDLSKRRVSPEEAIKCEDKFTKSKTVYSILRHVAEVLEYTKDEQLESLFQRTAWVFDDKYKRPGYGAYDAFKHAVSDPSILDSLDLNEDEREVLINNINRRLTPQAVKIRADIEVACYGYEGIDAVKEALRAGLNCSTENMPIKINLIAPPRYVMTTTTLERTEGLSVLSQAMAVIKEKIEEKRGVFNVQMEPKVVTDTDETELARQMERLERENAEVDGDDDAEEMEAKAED

Binder	phage ELISA signal ratio
SSGSSTRPMRVTRAPT	4.01
EYTNWYWLGYLPETVM	14.6
WTWDSEMGIWTLANDI	20.4
VWVAWSWMHSVQMEAD	12.3

Biological target: T5, ENAH 9-116 WH1 (domain begin residue: 9, domain end residue: 116), Q8N8S7
T5 chain: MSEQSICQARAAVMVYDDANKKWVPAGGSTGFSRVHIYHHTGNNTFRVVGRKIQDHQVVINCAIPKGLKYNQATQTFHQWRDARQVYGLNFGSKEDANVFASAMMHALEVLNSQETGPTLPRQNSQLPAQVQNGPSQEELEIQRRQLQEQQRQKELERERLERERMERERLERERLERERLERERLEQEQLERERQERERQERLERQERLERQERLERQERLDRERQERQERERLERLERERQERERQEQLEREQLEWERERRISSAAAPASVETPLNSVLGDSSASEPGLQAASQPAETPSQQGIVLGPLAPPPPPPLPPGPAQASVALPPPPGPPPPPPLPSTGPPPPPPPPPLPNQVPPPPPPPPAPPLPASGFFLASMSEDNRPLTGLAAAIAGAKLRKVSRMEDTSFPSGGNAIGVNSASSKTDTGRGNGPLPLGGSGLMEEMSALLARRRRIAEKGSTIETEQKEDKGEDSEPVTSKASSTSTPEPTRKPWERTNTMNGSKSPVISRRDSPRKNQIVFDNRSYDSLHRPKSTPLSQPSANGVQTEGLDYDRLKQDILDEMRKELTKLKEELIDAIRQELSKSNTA
Assay: as above
Method in brief: as §1

Binder	phage ELISA signal ratio
VTDNAWPYPPVAVSQH	7.69
WEGNQWEWPPAYMELM	7.2

Biological target: T6, ESRRA 179-423 Hormone_recep (domain begin residue: 179, domain end residue: 423), P11474
T6 chain: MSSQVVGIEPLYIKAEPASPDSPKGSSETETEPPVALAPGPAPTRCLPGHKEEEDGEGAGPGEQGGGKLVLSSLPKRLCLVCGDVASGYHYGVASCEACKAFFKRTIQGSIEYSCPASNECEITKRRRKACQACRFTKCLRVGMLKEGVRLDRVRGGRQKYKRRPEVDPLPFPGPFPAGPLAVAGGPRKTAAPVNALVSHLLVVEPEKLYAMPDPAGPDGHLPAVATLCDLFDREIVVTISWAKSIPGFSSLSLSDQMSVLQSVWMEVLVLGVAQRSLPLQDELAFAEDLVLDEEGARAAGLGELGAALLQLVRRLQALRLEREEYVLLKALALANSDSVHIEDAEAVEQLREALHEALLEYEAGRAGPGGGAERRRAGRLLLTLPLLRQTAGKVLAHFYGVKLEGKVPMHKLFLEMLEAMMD
Assay: as above
Method in brief: as §1

Binder	phage ELISA signal ratio
SQQWSTHYPTFFELML	3.25
EFNQWFADHWQQWHYE	3.76
VQWQDQYPTFYAEMSK	8.22

Biological target: T7, EVL 1-130 WH1 (domain begin residue: 1, domain end residue: 130), Q9UI08
T7 chain: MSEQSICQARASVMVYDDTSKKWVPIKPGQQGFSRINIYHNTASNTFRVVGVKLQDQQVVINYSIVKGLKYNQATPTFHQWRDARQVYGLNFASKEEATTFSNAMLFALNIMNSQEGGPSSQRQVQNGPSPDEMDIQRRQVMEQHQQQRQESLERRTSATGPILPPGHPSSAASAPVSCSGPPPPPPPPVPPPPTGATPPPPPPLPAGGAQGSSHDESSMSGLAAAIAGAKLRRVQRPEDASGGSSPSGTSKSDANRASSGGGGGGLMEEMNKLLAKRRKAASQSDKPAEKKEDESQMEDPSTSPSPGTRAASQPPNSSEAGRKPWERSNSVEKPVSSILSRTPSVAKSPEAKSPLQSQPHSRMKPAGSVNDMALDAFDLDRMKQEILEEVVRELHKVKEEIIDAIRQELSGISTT
Assay: as above
Method in brief: as §1

Binder	phage ELISA signal ratio
GIGFEWVHDGWWPMWT	13.8

Biological target: PABPC1 96-174 RRM_1 (domain begin residue: 96, domain end residue: 174)
Assay: as above
Method in brief: as §1

Binder	phage ELISA signal ratio
WTWDSEMGIWTLANDI	20.4
VWVAWSWMHSVQMEAD	12.3

Biological target: T8, ESRRG 219-458 Hormone_recep (domain begin residue: 219, domain end residue: 458), P62508
T8 chain: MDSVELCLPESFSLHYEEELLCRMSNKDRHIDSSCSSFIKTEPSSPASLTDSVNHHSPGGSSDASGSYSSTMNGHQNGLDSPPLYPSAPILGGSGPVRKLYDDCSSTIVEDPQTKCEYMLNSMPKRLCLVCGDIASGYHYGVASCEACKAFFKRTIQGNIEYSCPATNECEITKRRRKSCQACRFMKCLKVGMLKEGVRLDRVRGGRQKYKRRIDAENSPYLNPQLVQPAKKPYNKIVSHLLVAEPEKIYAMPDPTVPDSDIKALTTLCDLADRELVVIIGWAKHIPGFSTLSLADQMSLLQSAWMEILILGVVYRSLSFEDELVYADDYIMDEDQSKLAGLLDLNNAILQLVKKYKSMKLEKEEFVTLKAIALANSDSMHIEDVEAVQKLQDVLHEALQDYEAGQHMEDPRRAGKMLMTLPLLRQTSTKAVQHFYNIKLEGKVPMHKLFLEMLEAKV
Assay: as above
Method in brief: as §1

Binder	phage ELISA signal ratio
TNPPAEHMSRLHWELT	18.2
SFPFLKMYLDPEPDDV	11.2
QYVEEGSWYMLHMYLT	17.4
VHRDYQLGHEWLVFIN	13.1
EHIQGHAPLLWEVLHS	10.8

Biological target: PCMT1 1-227 PCMT (domain begin residue: 1, domain end residue: 227), P22061
Assay: as above
Method in brief: as §1

Chain of PCMT1 1-227 PCMT (domain begin residue: 1, domain end residue: 227), P22061 (P22061 whole entry): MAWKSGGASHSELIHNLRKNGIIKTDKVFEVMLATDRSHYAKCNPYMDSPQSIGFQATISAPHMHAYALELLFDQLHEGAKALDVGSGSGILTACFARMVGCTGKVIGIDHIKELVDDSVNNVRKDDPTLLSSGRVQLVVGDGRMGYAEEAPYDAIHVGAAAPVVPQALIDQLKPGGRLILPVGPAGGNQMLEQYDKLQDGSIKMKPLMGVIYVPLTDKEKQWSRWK

Binder	phage ELISA signal ratio
TNPPAEHMSRLHWELT	18.2
SFPFLKMYLDPEPDDV	11.2
VHRDYQLGHEWLVFIN	13.1
EHIQGHAPLLWEVLHS	10.8

Biological target: T9, EEF1A1 244-333 GTP_EFTU_D2 (domain begin residue: 244, domain end residue: 333), P68104
T9 chain: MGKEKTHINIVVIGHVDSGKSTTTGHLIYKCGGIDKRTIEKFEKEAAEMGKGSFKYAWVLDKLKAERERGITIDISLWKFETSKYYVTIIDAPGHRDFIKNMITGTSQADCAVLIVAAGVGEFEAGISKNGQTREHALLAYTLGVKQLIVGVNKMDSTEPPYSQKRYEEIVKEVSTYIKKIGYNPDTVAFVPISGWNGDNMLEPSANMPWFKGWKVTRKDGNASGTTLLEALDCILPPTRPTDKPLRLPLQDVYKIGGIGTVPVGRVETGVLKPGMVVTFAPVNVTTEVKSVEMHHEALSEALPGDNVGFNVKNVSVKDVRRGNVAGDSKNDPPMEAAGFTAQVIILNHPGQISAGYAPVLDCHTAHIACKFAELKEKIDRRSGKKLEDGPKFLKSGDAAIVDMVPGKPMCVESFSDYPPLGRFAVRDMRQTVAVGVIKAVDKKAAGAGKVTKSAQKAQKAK
Assay: as above
Method in brief: as §1

Binder	phage ELISA signal ratio
ATPPQLTAHPNFMMWF	8.96

Biological target: EGFR 334-495 Recep_L_domain (domain begin residue: 334, domain end residue: 495), P00533
Assay: as above
Method in brief: as §1

Binder	phage ELISA signal ratio
EFFIPKEFYWDRVQDV	26.6
QWDFSQMTWWPIEEWK	13.3

Biological target: T10, SPRED1 13-131 WH1 (domain begin residue: 13, domain end residue: 131), Q7Z699
T10 chain: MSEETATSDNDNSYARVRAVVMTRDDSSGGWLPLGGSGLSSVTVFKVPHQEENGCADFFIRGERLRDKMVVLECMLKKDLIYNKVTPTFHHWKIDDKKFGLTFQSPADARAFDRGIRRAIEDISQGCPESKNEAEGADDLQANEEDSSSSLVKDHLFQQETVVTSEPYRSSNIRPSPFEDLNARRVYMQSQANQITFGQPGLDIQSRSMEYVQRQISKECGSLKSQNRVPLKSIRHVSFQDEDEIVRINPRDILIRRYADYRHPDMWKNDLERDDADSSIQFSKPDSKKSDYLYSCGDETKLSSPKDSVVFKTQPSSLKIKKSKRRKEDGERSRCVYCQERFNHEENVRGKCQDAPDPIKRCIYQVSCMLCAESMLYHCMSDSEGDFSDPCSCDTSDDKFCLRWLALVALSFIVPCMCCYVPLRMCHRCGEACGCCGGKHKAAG
Assay: as above
Method in brief: as §1

Binder	phage ELISA signal ratio
EFNQWFADHWQQWHYE	5.28
